Out of some 1,200 compounds screened, about 10 (0.8%) were called active. Another 4% or so got no clear call; they are omitted. The sample as a whole holds a higher share of actives than the screen did. Unmarked numbers belong to inactive results. Calls follow the shape of the dose curve; as a rule, active = well fitted inhibition curve with a large enough effect; inconclusive = small, poorly fitted or top-dose-only effect; inactive = no such curve, though single readings can be large or run the other way.
% is scaled to controls: 0 for no effect and ±100 for the full control effect; potency is read from the fitted curve at half-maximal effect.

The nature of this assay: qHTS Assay to Find Inhibitors of Chronic Active B-Cell Receptor Signaling: Hit Validation in OCI-Ly3 Assay. The conditions noted are these: OCI-Ly3 IkB-luciferase reporter, Chroma-Glo luminescence, 4 h; series mostly up to 46.1 µM; activity change, negative = inhibition: at the top concentration. The text has this: Diffuse large B-cell lymphoma (DLBCL) is the most common category of non-Hodgkin lymphoma, with ~20,000 new cases per year in the United States. DLBCL should be regarded as a collection of different neoplasms. Microarray gene expression analysis has defined two principal types of DLBCL, named for their similarity to normal B cell stages or activation states: a germinal center B-cell (GCB) type, and an activated B-cell (ABC) type. In ABC-DLBCL, a constitutive high-level activity of the NF-kappaB family of transcription factors has been observed (1) and NF-kappaB target genes are more highly expressed in ABC primary tumors than in GCB tumors. Functional studies have shown a constitutive high-level activity of the IkappaB (inhibitor of kappa-B) kinase (IKK) complex. […] Further analysis of DLBCL primary tumors for NF-kappaB target gene expression imply that although CARD11 is required for constitutive IKK activity in all ABC-DLBCL lines, mutations in CARD11 may be the root cause of IKK activation only in lines or tumors with such mutations. In other words, CARD11 mutations may explain NF-kappaB activation in only 10% of ABC-DLBCL cases. […] This process has been termed 'chronic active BCR signaling' (CABS). The goal of this screen is to find small-molecule inhibitors of the CABS pathway found in ABC-DLBCL lines using a cell-based assay that measures IkappaBalpa stability, which has already been extensively validated in the OCI-Ly3 line (PubChem AID:445; REF: 4). […] Hits from the primary screen were tested in this selectivity secondary assay. NIH Molecular Libraries Probe Production Network [MLPCN] NIH Chemical Genomics Center [NCGC] MLPCN Grant: R03 DA031086 PI Name: Dr. R. Eric Davis
Cells were seeded in 1536-well plates at 5000 cells/3ul in IMDM medium containing 0.5% FBS, w/o phenol red, L-glutamine, 25 mM HEPES, 3 mg/ml sodium bicarbonate. After centrifugation for 1 min. at 1000 rpm, 23 nl of compounds or DMSO were delivered to each well using a pin tool. Then 1ul 80ng/ml doxycycline was dispensed into white solid 1536-well plates and the plates were incubated at 37C/5% C02 in a cell incubator for 4 hrs. Then 4 ul Chroma-Glo luminescent substrate mix (Promega) was added to each well. The plate was incubated at R.T. for 10-15 min. The plates were measured on a ViewLux plate reader for green luminescence (540/20 nm filter) and red luminescence (618/8 nm filter). The green and red luminescent signals were corrected for red and green luminescence filter overlap using previously determined filter calibration constants (determined using the procedure outlined in the Promega Technical Manual). The %Activity was determined from the ratio of corrected green/red luminescent values. Green luminescent and ratio %Activity was determined by normalizing to the difference in signal between basal cells (0% Activity) and cells incubated with 10 uM of the proteasome inhibitor MG-132 (100% Activity). Red luminescent %Activity was normalized to the difference between red luminesence in basal cells (0%Activity) and zero luminescence (-100% Activity). Concentration-response curves were fitted to the signals arising from the green luminescence (I-kappa-B-alpha-luciferase fusion; IkB-luc) and the red luminescence (unfused luciferase; luc) as well as the calculated ratio. The concentration-effect curves were then classified based on curve quality (r2), response magnitude and degree of measured activity. Compounds were then categorized based on their concentration-response curves for all three datasets (Ikb-luc, luc and ratio).
Background: Quantitative high-throughput screening tests each substance at several concentrations.
In the case of `OC[C@H]1O[C@@H](n2cnc3c(NC4CCCC4)nc(Cl)nc32)[C@H](O)[C@@H]1O`, the “activity change, negative = inhibition” value is -0.38%.
Consider `COc1cccc(-c2nnc(Nc3nc4c(F)cccc4s3)o2)c1`, for which the “activity change, negative = inhibition” value is 37.5%.
Same read-out and setting: the value for `Nc1ccc(C(=O)n2c3ccccc3c3ccccc32)cc1` was -4.18%; that for `Cc1cccc(C)c1NS(=O)(=O)c1ccc(-c2cnc(C3CC3)o2)cc1` was -5.58%; that for `COc1ccccc1NC(=O)N1CCC(c2nc3cc(C)c(C)cc3[nH]2)CC1` was -3.12%.
Same read-out and setting: under `COc1cc(OC)c(OC)cc1/C=C1\CCC/C(=C\c2cc(OC)c(OC)cc2OC)C1=O` stands -10.7%; under `CCOc1ccc(C(=O)c2cc([N+](=O)[O-])ccc2N2CCOCC2)cc1`, -3.09%; under `CC[C@]12c3[nH]c4cc(CCC(=O)N(C)C)ccc4c3CCN1C(=O)[C@@H](CC(=O)NC(C)(C)C)C[C@@H]2C(=O)N1CCN(C(=O)c2ccco2)CC1`, -2.11%.
Regarding `COc1ccc(OC)c(C2CC(=O)c3c([nH]c(C(=O)OC(C)C)c3C)C2)c1` (stereo not given), the “activity change, negative = inhibition” value was -5.41%.
`O=[N+]([O-])c1cccnc1SCc1c(F)cccc1Cl`: the “activity change, negative = inhibition” value was -1.19%.
`Cc1nn(-c2ccccc2)c(C)c1/C=N/NC(=O)c1cc(-c2cccs2)[nH]n1`: the Potency is 18.4 µM (active).
With `CCCCOc1ccc(Br)cc1/C(C)=N/NC1=NCCN1`, the “activity change, negative = inhibition” value is -0.15%.
Turning to `Oc1cccc(/C=N/Nc2ccc(Cl)nn2)c1O`, the Potency is 20.6 µM (active).
Take `CC(=O)Nc1cc(N=Cc2ccc(O)cc2O)c(Cl)cc1Cl`: the Potency was 14.6 µM (active).
Turning to `COc1ccc(C(C)=O)cc1COC(=O)c1ccc(N)c([N+](=O)[O-])c1`, the “activity change, negative = inhibition” value is -0.216%.
With `O=C(CSc1cccc[n+]1[O-])c1cc(Cl)ccc1Cl`, the “activity change, negative = inhibition” value is -6.48%.
For `COC(=O)C1C(O)=C(C=Nc2ccccc2)C(=O)CC1(C)C` (stereo not given), the “activity change, negative = inhibition” value was 0.611%.
For `COC(=O)C1C(O)=C(C=Nc2cccc3ccccc23)C(=O)CC1(C)C` (stereo not given), the “activity change, negative = inhibition” value is -0.573%.
Take `CCN1C(=O)C(O)(C2COC(C)(C)CC2=O)c2cc(Br)ccc21` (stereo not given): the “activity change, negative = inhibition” value was -6.91%.
Consider `COc1cc(C2Nc3ccccc3C(=O)N2c2ccc(Cl)cc2)c(Cl)cc1OCC(=O)O` (stereo not given), for which the “activity change, negative = inhibition” value is 0.262%.
Regarding `COc1ccc(OC)c(-c2cc(C(=O)Nc3c(C)nn(Cc4ccccc4)c3C)no2)c1`, the “activity change, negative = inhibition” value was -2.57%.
Turning to `COc1cc(S(=O)(=O)N2CCCCC2)ccc1NC(=O)/C=C/c1ccccc1`, the “activity change, negative = inhibition” value is -1.13%.
For `CCCc1oc2ccc(NS(=O)(=O)c3ccc(OC)cc3)cc2c1C(=O)OCC`, the “activity change, negative = inhibition” value was -4.35%.
For the molecule `CCOC(=O)c1ccc(NC(=O)Nc2ccon2)cc1`, the “activity change, negative = inhibition” value was -4.1%.
Take `CCCCC[C@H](O)/C=C/[C@@H]1[C@@H](C/C=C\CCCC(=O)O)[C@@H](O)C[C@H]1O`: the “activity change, negative = inhibition” value was -0.871%.
Take `COc1ccc(OC)c(C2C3=C(COC3=O)Nc3cc4c(cc32)OCO4)c1` (stereo not given): the “activity change, negative = inhibition” value was -1.69%.
For `CCOc1cc(C(=O)N/N=C/C(Br)=C/c2ccccc2)cc(OCC)c1OCC`, the “activity change, negative = inhibition” value is -11.1%.
As for `C[C@]12C=CC(=O)C=C1CC[C@@H]1[C@@H]2[C@@H](O)C[C@@]2(C)[C@H]1CC[C@]2(O)C(=O)COC(=O)CCC(=O)O`, the “activity change, negative = inhibition” value is -1.59%.
Take `COc1ccc(NC(=O)C(=O)NCC2CCCN2S(=O)(=O)c2ccc(C)cc2)cc1` (stereo not given): the “activity change, negative = inhibition” value was -2.59%.
For the molecule `O=C(/C=C/c1ccc(O)cc1)c1ccc(O)cc1O`, the Potency is 16.4 µM (active).
Turning to `COc1ccc(CCNc2oc(-c3ccc(OC)c(OC)c3)nc2P(=O)(OC)OC)cc1OC`, the “activity change, negative = inhibition” value is 0.113%.
Consider `COc1ccc(C)cc1Nc1cc(C)nc2ncnn12`, for which the “activity change, negative = inhibition” value was -1.77%.
As for `CNC(=O)c1cccc(NC(=O)C(C)c2ccc3cc(OC)ccc3c2)c1` (stereo not given), the “activity change, negative = inhibition” value is -3.81%.
The same measure, in the same setting: the value for `COc1ccc(CCNC(=O)Cn2c(=O)cnc3ccccc32)cc1` was -0.695%.
Turning to `COc1ccc2[nH]c3c(c2c1)CCN1C(=O)C(CC(=O)NCC24CC5CC(CC(C5)C2)C4)C[C@H](C(=O)N2CCCCC2)[C@@]31C` (stereo not given in full), the “activity change, negative = inhibition” value is -2.31%.
For the molecule `Cc1cc(C)c2nc3sc(C(=O)N4CCOCC4)c(N)c3cc2c1`, the “activity change, negative = inhibition” value is -8.28%.
Take `NNC(=O)c1[nH]c2ccccc2c1-c1ccccc1`: the “activity change, negative = inhibition” value was -4.38%.
As to `CCOc1ccc(C(=O)NC(=S)Nc2cccc(S(=O)(=O)NC3=NCCC3)c2)cc1`, the “activity change, negative = inhibition” value was -4.42%.
On the same count and under the same terms, the value for `CCOc1cc(CNc2ccc3c(c2)OCCO3)cc(Br)c1OCC` was -7.23%; that for `CCOC(=O)C1=C(O)c2ccccc2C(=O)/C1=C\c1ccc(CC)cc1` was -7.74%; that for `Oc1ccc(-c2nnc(Nc3cccc(O)c3)c3ccccc23)cc1` was -1.7%.
Turning to `O=C(/C=C/c1ccccc1)c1ccc(NC2=NCCCS2)cc1`, the “activity change, negative = inhibition” value was -4.98%.
As to `CCOC(=S)SCC(=O)Nc1nc(-c2ccc(Br)cc2)cs1`, the “activity change, negative = inhibition” value was -1.99%.
`CCCN1C(=O)C(=O)c2cc(Cl)ccc21`: the “activity change, negative = inhibition” value is -8.1%.
As to `COc1cc(/C=C/c2ccc3cccc(O)c3n2)c(Br)cc1O`, the “activity change, negative = inhibition” value is 31%.
For `Cc1cccc(NC(=O)c2ccc(C(=O)Nc3cccc(C)c3)nc2)c1`, the “activity change, negative = inhibition” value was -0.935%.
As to `C/C(Cl)=C\Cn1c(O)c(N=NC(N)=S)c2cc(Br)ccc21`, the “activity change, negative = inhibition” value is 64.8%.
On to `CCN(CC)c1ccc(-c2nn3c(-c4n[nH]c5c4CCC5)nnc3s2)cc1`, for which the “activity change, negative = inhibition” value was -7.08%.
For the molecule `CC(/C=N/NC(=O)c1cc(-c2ccc(Cl)cc2)nc2ccccc12)=C\c1ccco1`, the “activity change, negative = inhibition” value was -1.82%.
Consider `COc1ccc(-c2cc(C(F)(F)F)n3nc(C(=O)NCCCn4ccnc4)cc3n2)cc1`, for which the “activity change, negative = inhibition” value is -0.239%.
Regarding `Cc1cccc(OCCN2C(=O)C(=O)c3cc(C)ccc32)c1`, the “activity change, negative = inhibition” value was -1.66%.
Consider `S=c1nc2ccccc2c2nc(-c3ccccc3Br)[nH]n12`, for which the “activity change, negative = inhibition” value was 83.2%.
As for `Cc1ccc(-c2cc(C(=O)N/N=C/c3c(C)nn(-c4ccccc4)c3C)[nH]n2)cc1`, the “activity change, negative = inhibition” value was -14.7%.
For `O=C(O)CCCN1C(=O)/C(=C\c2ccccc2OCc2ccccc2)SC1=S`, the “activity change, negative = inhibition” value was -3.44%.
Still for that read-out and setting: under `O=C(CNC(=O)c1ccco1)N=Nc1c(O)n(CCc2ccccc2)c2ccccc12` stands -1.99%.

Source of the values: PubChem BioAssay AID651567 (National Center for Advancing Translational Sciences (NCATS), 2012).
